Reference: PubChem BioAssay
Where “and” joins values, the source holds several entries; their conditions need not be identical. Identical values can stand only once. Inconclusive results are not listed. Calls of active or inactive are those of the source.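 Rule for the calls, unless noted: active = mean z-score across replicates of 1.96 or higher in either the MELAS or the Rieske mutant cell line; inactive = the rest.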

Columns and labels:
[1] = liver-stage malaria parasite growth inhibition, primary screen, cell-based, HepG2, luciferase luminescence, HepG2 viability (AID 624349; in the data active = parasite load remaining mostly below about 12%, no sharp cut-off; inactive = mostly above about 10%;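 note: 100% = mean of DMSO negative control wells on the same plate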); conditions: P. berghei liver stage in HepG2, luciferase luminescence, concentration not given here; parasite load remaining: stronger effect = lower value; viability: measured here: HepG2 viability without parasites
[2] = stimulators of nuclear beta-catenin in C2C12, primary screen, imaging, WNT3A-conditioned medium, mouse C2C12, NPC library (AID 1117326; in the data active = nuclear beta-catenin stimulation mostly above about 4.2%, no sharp cut-off; inactive = mostly below about 10%); conditions: stronger effect = higher value
[3] = stimulators of insulin release from INS-1E, primary screen, cell-based, 5 mM glucose, NPC library (AID 1117329;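 active = compound raises insulin release from rat beta cells at 5 mM glucose, no numeric limit stated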); conditions: rat INS-1E insulin secretion, at 10 µM, stronger effect = higher value
[4] = growth inhibition of GSK3B-pretreated HCT116 cells – cell-based, CellTiter-Glo, 0.2 to 20 µM (AID 1117336;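 active = compounds lowering colon cancer cell viability after pretreatment blocking the GSK3B kinase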); conditions: HCT116 viability after GSK3B inhibitor, at 20 µM, stronger effect = higher value
[5] = inhibition of endothelial tube formation, primary screen, imaging, VEGF stimulated, CD31 staining, tube area, NPC library (AID 1117340;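 active = compound that reduces growth-factor-driven endothelial tube area in a mixed cell culture, no cutoff stated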); conditions: VEGF-stimulated ADSC/ECFC co-culture, at 10 µM, stronger effect = higher value
[6] = glucagon-like peptide 1 release enhancers, primary assay, NCI-H716 cell line, NPC library (AID 1117341;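 active = compound raises GLP1 secretion from the human gut endocrine cells, with no numeric limit stated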); conditions: NCI-H716 cells, at 10 µM, stronger effect = higher value
[7] = HCT116 colon cancer cell growth inhibition, primary screen, CellTiter-Glo luminescence, NPC library (AID 1117342;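 active = compounds that lower survival of HCT116 colon cancer cells in the luminescence readout, no numeric limit stated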); conditions: at 20 µM (top of the series)
[8] = CellTiter-Glo luminescent readout of SW480 viability loss, NPC library primary (AID 1117343;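 active = compounds that lower viability of the colon cancer cells in the luminescence readout, with no numeric limit stated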); conditions: CellTiter-Glo luminescence; at 20 µM (top of the series) unless noted
[9] = decreased DLD-1 cellular survival, CellTiter-Glo luminescent readout, NPC compound collection, primary HTS (AID 1117346;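 active = compounds that lower survival of DLD-1 colon cancer cells in the luminescence readout, no cutoff given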); conditions: DLD-1 viability, CellTiter-Glo luminescence; at 20 µM (top of the series)
[10] = sensitizers of A549 cells to miR-34 induction, primary screen, imaging, A549 dox-inducible miR-34, nuclei and caspase counts (AID 1347080;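 active = compounds whose cell count with miR-34 switched on is under 0.7 times the count with it off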); conditions: A549 miR-34 inducible, Hoechst nuclei count, 48 h
[11] = survival rescue of mitochondrial mutant cells in low glucose, primary screen, MELAS cybrids, Rieske KO mouse fibroblasts, CellTiter-Glo (AID 1508586);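 note: z relative to plate mean and SD of compound and empty wells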
[12] = target: NAD(+) hydrolase SARM1 (Homo sapiens) (UniProt Q6SZW1); assay: SARM1 TIR NADase inhibitors, cell lysate, NAD-Glo luminescence (AID 1508614;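 active = compound whose remaining NAD level is above about 45 nM, limit read from the data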;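 note: higher remaining NAD means stronger inhibition of SARM1 NADase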); conditions: SAM-TIR HEK293T lysate NADase, at 1 µM, stronger effect = higher value
[13] = target: Mitogen-activated protein kinase 7 (Homo sapiens) (UniProt Q13164); assay: ERK5 transactivation activators in reporter cells, primary screen, cell-based, HTS (AID 1508626;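 active = luciferase signal above three times the same-plate solvent-only control wells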;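 note: luciferase driven by Gal4-ERK5 fusion binding five Gal4 sites before minimal TATA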); conditions: HeLa Gal4-ERK5 transactivation, 18 h, at 5 µM, stronger effect = higher value
[14] = viability rescue of complex I mutant cybrids, primary screen, cell-based, galactose medium, ATP luminescence (AID 1645843;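 active = z-score of at least 1.8 in each of two replicates, scored against plate mean and spread of sample wells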;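 note: positive z means more ATP and so rescue of galactose-driven cybrid death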); conditions: complex I mutant cybrid cells, 72 h, stronger effect = higher value
[15] = target: ATP-dependent translocase ABCB1 (Homo sapiens) (UniProt P08183); assay: MDR1 (ABCB1) efflux transporter inhibition, cell-based (AID 377; in the data active = fluorescence slope change above about 50%); conditions: MDR1-expressing cells, fluorescent substrate accumulation slope; stronger effect = higher value; concentration not given here
[16] = hESC survival regulators, cell-based (AID 493140; call rule not given here;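 note: cells exposed to compounds for four days before counting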); conditions: human embryonic stem cell survival screen; stronger effect = higher value
[17] = stronger effect = lower value, cell number ratio, induced over uninduced
[18] = measured here: relative caspase fold change +Dox/-Dox
[19] = measured here: total cells with miR-34 induction, stronger effect = lower value
[20] = measured here: total cells without miR-34 induction
[21] = MELAS cybrid survival, CellTiter-Glo 48 h, stronger effect = higher value
[22] = Rieske KO mouse fibroblast survival, CellTiter-Glo 72 h

Sequence of NAD(+) hydrolase SARM1 (Homo sapiens) (Q6SZW1 whole entry, looked up, the tested form may be a part): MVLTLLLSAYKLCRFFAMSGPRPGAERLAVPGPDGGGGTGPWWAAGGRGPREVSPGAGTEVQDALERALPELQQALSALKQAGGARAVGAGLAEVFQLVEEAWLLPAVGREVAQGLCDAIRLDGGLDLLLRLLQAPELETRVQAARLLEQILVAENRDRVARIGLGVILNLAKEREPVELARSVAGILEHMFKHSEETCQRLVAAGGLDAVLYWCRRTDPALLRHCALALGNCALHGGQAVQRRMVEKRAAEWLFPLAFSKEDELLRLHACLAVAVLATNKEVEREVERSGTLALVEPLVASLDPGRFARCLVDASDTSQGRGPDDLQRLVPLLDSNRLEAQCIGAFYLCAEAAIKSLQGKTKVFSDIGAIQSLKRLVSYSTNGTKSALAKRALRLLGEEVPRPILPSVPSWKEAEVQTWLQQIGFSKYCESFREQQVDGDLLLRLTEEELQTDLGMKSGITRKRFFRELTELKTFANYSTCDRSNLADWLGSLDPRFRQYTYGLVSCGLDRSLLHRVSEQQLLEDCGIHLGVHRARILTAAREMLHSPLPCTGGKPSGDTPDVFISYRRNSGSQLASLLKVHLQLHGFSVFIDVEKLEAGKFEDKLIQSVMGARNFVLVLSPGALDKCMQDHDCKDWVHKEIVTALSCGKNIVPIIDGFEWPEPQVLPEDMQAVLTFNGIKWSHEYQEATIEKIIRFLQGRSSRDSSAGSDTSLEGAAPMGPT
Sequence of Mitogen-activated protein kinase 7 (Homo sapiens) (Q13164 whole entry, looked up, the tested form may be a part): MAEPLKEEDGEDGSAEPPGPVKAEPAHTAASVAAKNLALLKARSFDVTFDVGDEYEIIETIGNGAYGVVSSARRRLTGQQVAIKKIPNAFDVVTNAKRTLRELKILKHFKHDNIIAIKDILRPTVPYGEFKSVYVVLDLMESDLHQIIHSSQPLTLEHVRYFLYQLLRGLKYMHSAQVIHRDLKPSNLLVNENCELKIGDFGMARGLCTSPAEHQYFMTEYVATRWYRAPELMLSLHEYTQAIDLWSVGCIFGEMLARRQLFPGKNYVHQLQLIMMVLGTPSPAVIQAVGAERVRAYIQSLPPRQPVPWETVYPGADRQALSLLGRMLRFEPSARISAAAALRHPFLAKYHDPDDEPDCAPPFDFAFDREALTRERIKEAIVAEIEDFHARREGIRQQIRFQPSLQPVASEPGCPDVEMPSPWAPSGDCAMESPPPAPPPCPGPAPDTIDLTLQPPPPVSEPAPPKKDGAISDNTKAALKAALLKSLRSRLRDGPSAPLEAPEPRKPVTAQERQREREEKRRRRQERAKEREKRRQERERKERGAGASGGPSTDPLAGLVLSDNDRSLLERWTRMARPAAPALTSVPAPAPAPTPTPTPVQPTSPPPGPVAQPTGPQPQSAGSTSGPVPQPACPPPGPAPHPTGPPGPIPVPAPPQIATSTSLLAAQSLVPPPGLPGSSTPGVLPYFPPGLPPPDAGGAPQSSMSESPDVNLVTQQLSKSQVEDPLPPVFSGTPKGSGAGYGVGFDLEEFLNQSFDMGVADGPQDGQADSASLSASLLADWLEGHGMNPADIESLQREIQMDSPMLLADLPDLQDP
Sequence of ATP-dependent translocase ABCB1 (Homo sapiens) (P08183 whole entry, looked up): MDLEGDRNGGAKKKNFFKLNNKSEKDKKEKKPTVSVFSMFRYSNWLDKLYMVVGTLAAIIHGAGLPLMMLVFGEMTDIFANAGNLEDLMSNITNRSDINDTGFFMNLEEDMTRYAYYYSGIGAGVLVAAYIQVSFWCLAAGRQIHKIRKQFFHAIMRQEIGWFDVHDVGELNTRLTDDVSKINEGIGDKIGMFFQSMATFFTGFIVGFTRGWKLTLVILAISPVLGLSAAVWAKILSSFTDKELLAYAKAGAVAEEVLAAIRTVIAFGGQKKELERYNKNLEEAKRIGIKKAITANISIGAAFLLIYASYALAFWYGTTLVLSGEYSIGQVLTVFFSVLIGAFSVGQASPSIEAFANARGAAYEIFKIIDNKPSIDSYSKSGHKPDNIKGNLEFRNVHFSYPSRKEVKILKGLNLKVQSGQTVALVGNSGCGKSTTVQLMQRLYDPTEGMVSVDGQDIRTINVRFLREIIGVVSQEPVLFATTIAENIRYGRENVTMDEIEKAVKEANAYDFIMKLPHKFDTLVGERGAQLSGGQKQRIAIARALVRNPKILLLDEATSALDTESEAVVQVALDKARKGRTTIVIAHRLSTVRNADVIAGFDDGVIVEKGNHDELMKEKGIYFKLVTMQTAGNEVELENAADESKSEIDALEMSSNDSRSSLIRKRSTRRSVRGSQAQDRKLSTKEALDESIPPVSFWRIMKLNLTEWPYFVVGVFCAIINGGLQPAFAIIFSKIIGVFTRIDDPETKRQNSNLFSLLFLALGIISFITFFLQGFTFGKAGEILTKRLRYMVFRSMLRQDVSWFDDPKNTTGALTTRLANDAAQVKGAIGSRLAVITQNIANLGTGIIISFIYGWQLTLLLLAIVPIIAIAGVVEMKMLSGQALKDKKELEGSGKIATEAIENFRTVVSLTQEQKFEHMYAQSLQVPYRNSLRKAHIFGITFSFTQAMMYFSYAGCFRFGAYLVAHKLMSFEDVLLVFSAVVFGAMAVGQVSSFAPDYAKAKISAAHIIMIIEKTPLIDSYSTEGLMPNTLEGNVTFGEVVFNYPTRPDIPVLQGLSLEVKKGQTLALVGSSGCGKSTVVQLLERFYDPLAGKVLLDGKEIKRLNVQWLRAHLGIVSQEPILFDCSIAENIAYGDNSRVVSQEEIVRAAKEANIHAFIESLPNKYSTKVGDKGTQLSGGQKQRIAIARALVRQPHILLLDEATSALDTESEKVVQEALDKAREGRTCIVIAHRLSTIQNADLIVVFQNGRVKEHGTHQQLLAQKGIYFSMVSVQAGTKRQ

With `C=C1C[C@H]2[C@@H]3C=C(C)C4=CC(=O)CC[C@]4(C)[C@H]3CC[C@]2(C)[C@@]1(OC(C)=O)C(C)=O` the parasite load remaining [1] was 14.5% (inactive), the viability [1] was 66% and the nuclear beta-catenin stimulation ([2]; at 10 µM) was -0.2% (inactive). The nuclear beta-catenin stimulation ([2]; stimulation, at 2 µM) was 0.8%, the insulin secretion stimulation [3] was 0.5% (inactive) and the viability decrease [4] was 37.4% (inactive). The tube area decrease [5] was -17.7% (inactive), the GLP1 secretion stimulation [6] was -1.4% (inactive) and the inhibition of viability [7] was 62% (active). The viability decrease (inhibition) [8] was 61.1% (active), the viability decrease (inhibition) [9] was 53.6% (active) and the fold change [10, 17] was 0.868 (inactive). For the same compound, the fold change [10, 18] was 1.42, the cell count [10, 19] was 5790 and the cell count [10, 20] was 6660. For the same compound, the z-score [11, 21] was 0.533 (inactive) and 0.334 (inactive), the z-score [11, 22] was 0.392 and 1.14 and the remaining NAD [12] was 15 nM (inactive). The luciferase signal [13] was 64 AU (inactive) and the z-score [14] was -0.29 (inactive).

For `CC1(C)[C@@H](OC(=O)CCC(=O)O)CC[C@]2(C)[C@H]3C(=O)C=C4[C@@H]5C[C@@](C)(C(=O)O)CC[C@]5(C)CC[C@@]4(C)[C@]3(C)CC[C@@H]12`, the fluorescence slope change [15] was 123% (active), the survival [16] was 4.33 (inactive) and the parasite load remaining [1] was 77.3% (inactive). The viability [1] was 94.7%, the nuclear beta-catenin stimulation ([2]; at 10 µM) was 4.8% (inactive) and the nuclear beta-catenin stimulation ([2]; stimulation, at 2 µM) was 1.3%. For the same compound, the insulin secretion stimulation [3] was -1% (inactive), the viability decrease [4] was 50.3% (active) and the tube area decrease [5] was 15.3% (inactive). The GLP1 secretion stimulation [6] was 2.7% (inactive), the inhibition of viability [7] was 43.6% (inactive) and the viability decrease (inhibition) [8] was 15.1% (inactive). The viability decrease (inhibition) [9] was 35.6% (inactive), the fold change [10, 17] was 0.87 (inactive) and the fold change [10, 18] was 1.72. The cell count [10, 19] was 9330, the cell count [10, 20] was 10700 and the z-score [11, 21] was 0.704 (inactive). For the same compound, the z-score [11, 22] was 0.0878, the remaining NAD [12] was 10 nM (inactive) and the luciferase signal [13] was 60 AU (inactive).

For `Cc1ccc(Cl)c(OCC(O)CNC(C)(C)C)c1` (stereo not given), the nuclear beta-catenin stimulation ([2]; at 10 µM) was 0.2% (inactive), the nuclear beta-catenin stimulation ([2]; stimulation, at 2 µM) was 0.1% and the insulin secretion stimulation [3] was 1% (inactive). For the same compound, the viability decrease [4] was -43.6% (inactive), the tube area decrease [5] was -6.8% (inactive) and the GLP1 secretion stimulation [6] was 0% (inactive). The inhibition of viability [7] was -1.43% (inactive), the viability decrease (inhibition) [8] was -8.9% (inactive) and the viability decrease (inhibition) [9] was -15.9% (inactive). For the same compound, the fold change [10, 17] was 0.861 (inactive), the fold change [10, 18] was 0.19 and the cell count [10, 19] was 8600. The cell count [10, 20] was 9990, the z-score [11, 21] was 0.548 (inactive) and the z-score [11, 22] was -0.195. The z-score [14] was 0.405 (inactive).

In the case of `CCCC(=O)OCOC(=O)C1=C(C)NC(C)=C(C(=O)OC)C1c1cccc(Cl)c1Cl` (stereo not given), the nuclear beta-catenin stimulation ([2]; at 10 µM) is reported as 15.7% (inactive), the nuclear beta-catenin stimulation ([2]; stimulation, at 2 µM) is reported as 12.3% and the insulin secretion stimulation [3] is reported as 3.9% (inactive). For the same compound, the viability decrease [4] was -9.1% (inactive), the tube area decrease [5] was -4.1% (inactive) and the GLP1 secretion stimulation [6] was 5.1% (inactive). The inhibition of viability [7] was 25.4% (inactive), the viability decrease (inhibition) [8] was 6.5% (inactive) and the viability decrease (inhibition) [9] was 14.3% (inactive). The fold change [10, 17] was 0.959 (inactive) and 0.978 (inactive), the fold change [10, 18] was 0.415 and 0.463 and the cell count [10, 19] was 8260 and 7700. For the same compound, the cell count [10, 20] was 8610 and 7870, the z-score [11, 21] was 0.611 (inactive) and -0.319 (inactive) and the z-score [11, 22] was -0.278 and 0.00408. The z-score [14] was -1.31 (inactive).

In the case of `Nc1c(CC(=O)O)cccc1C(=O)c1ccc(Br)cc1`, the nuclear beta-catenin stimulation ([2]; at 10 µM) is reported as -0.1% (inactive), the nuclear beta-catenin stimulation ([2]; stimulation, at 2 µM) is reported as 0.4% and the insulin secretion stimulation [3] is reported as 1.4% (inactive). For the same compound, the viability decrease [4] was 52.4% (active), the tube area decrease [5] was -4.7% (inactive) and the GLP1 secretion stimulation [6] was 0.3% (inactive). The inhibition of viability [7] was -13.5% (inactive), the viability decrease (inhibition) [8] was 37.9% (inactive) and the viability decrease (inhibition) [9] was 82.5% (active). For the same compound, the fold change [10, 17] was 0.937 (inactive), the fold change [10, 18] was 1.05 and the cell count [10, 19] was 8540. For the same compound, the cell count [10, 20] was 9120, the z-score [11, 21] was -0.257 (inactive) and the z-score [11, 22] was -0.191.

With `O=C(O)COC(=O)Cc1ccccc1Nc1c(Cl)cccc1Cl` the survival [16] was 18.6 (inactive), the parasite load remaining [1] was 25.9% (inactive) and 102% (inactive) and 21.3% (inactive) and the viability [1] was 47% and 92.7% and 77%. For the same compound, the nuclear beta-catenin stimulation ([2]; at 10 µM) was 1.1% (inactive), the nuclear beta-catenin stimulation ([2]; stimulation, at 2 µM) was -1% and the insulin secretion stimulation [3] was 3.2% (inactive). For the same compound, the viability decrease [4] was 30.7% (inactive), the tube area decrease [5] was -0.5% (inactive) and the GLP1 secretion stimulation [6] was 1% (inactive). For the same compound, the inhibition of viability [7] was 26% (inactive), the viability decrease (inhibition) [8] was 83.7% (active) and the viability decrease (inhibition) [9] was 20.5% (inactive). The fold change [10, 17] was 0.899 (inactive) and 0.88 (inactive), the fold change [10, 18] was 1.19 and 1.2 and the cell count [10, 19] was 8790 and 10000. For the same compound, the cell count [10, 20] was 9770 and 11400, the z-score [11, 21] was -0.0312 (inactive) and 0.298 (inactive) and the z-score [11, 22] was -0.0287 and -0.406. The remaining NAD [12] was 10 nM (inactive) and the z-score [14] was 0.67 (inactive).

For `CC(C)(CO)[C@@H](O)C(=O)NCCCO`, the survival [16] was 26.3 (inactive), the parasite load remaining [1] was 20.9% (inactive) and 97.7% (inactive) and 20.3% (inactive) and the viability [1] was 47.1% and 90.5% and 98.9%. The nuclear beta-catenin stimulation ([2]; at 10 µM) was 1.6% (inactive), the nuclear beta-catenin stimulation ([2]; stimulation, at 2 µM) was 1.3% and the insulin secretion stimulation [3] was -2.9% (inactive). The viability decrease [4] was -4.45% (inactive), the tube area decrease [5] was 10.3% (inactive) and the GLP1 secretion stimulation [6] was 3.1% (inactive). For the same compound, the inhibition of viability [7] was 4.3% (inactive), the viability decrease (inhibition) [8] was 100% (active) and the viability decrease (inhibition) [9] was -5.1% (inactive). For the same compound, the fold change [10, 17] was 0.883 (inactive) and 0.939 (inactive), the fold change [10, 18] was 1.21 and 2.44 and the cell count [10, 19] was 8270 and 12000. For the same compound, the cell count [10, 20] was 9370 and 12800, the z-score [11, 21] was 0.185 (inactive) and the z-score [11, 22] was 0.0963. The remaining NAD [12] was 10 nM (inactive).

With `COc1ccccc1O` the parasite load remaining [1] was 50.2% (inactive), the viability [1] was 93.5% and the nuclear beta-catenin stimulation ([2]; at 10 µM) was -1.7% (inactive). For the same compound, the nuclear beta-catenin stimulation ([2]; stimulation, at 2 µM) was 2.4%, the insulin secretion stimulation [3] was 2.9% (inactive) and the viability decrease [4] was -10.4% (inactive). For the same compound, the tube area decrease [5] was -0.8% (inactive), the GLP1 secretion stimulation [6] was -3.6% (inactive) and the inhibition of viability [7] was 3% (inactive). The viability decrease (inhibition) [8] was 1.3% (inactive), the viability decrease (inhibition) [9] was -5.1% (inactive) and the fold change [10, 17] was 0.954 (inactive). For the same compound, the fold change [10, 18] was 1.02, the cell count [10, 19] was 10200 and the cell count [10, 20] was 10700. For the same compound, the z-score [11, 21] was 0.215 (inactive) and 0.0947 (inactive), the z-score [11, 22] was -0.0355 and -0.379 and the remaining NAD [12] was 10 nM (inactive). The z-score [14] was 0.615 (inactive).

With `CC(=O)OCC(=O)[C@@]1(OC(C)=O)[C@@H](C)C[C@H]2[C@@H]3C[C@H](F)C4=CC(=O)C=C[C@]4(C)[C@@]3(F)[C@@H](O)C[C@@]21C` the survival [16] was 6.42 (inactive), the parasite load remaining [1] was 91.6% (inactive) and 91.1% (inactive) and the viability [1] was 118% and 76.3%. For the same compound, the nuclear beta-catenin stimulation ([2]; at 10 µM) was 2.1% (inactive), the nuclear beta-catenin stimulation ([2]; stimulation, at 2 µM) was 0.9% and the insulin secretion stimulation [3] was 15.2% (inactive). For the same compound, the viability decrease [4] was 4% (inactive), the tube area decrease [5] was -8.8% (inactive) and the GLP1 secretion stimulation [6] was 1.7% (inactive). For the same compound, the inhibition of viability [7] was 17.6% (inactive), the viability decrease (inhibition) [8] was 16.6% (inactive) and the viability decrease (inhibition) [9] was 7.1% (inactive). For the same compound, the fold change [10, 17] was 0.811 (inactive), the fold change [10, 18] was 1.36 and the cell count [10, 19] was 7160. The cell count [10, 20] was 8820, the z-score [11, 21] was -0.532 (inactive) and the z-score [11, 22] was -0.0519. The remaining NAD [12] was 10 nM (inactive).
